“And” between values parts separate entries of the source, which are not always exact repeats. Equal values may be shown once. In all, about 5,500 compounds went through this assay and about 2,000 (36%) were called active. Not shown: some 18% with an inconclusive outcome. Rule as the data show it: active = normalized growth mostly below about 0.91 (no sharp cut-off); inconclusive = no clear call, values can overlap the other calls; inactive = mostly above about 0.92. The list shows a part of the results.
Assay: chemical genetic growth profiling, strain panel (AID 1159580);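 also: tested at 20 µM; growth read once vehicle control cultures reached saturation at 30 °C; 1 = growth at the plate median or of vehicle wells; lower values mean less growth of the strain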
Conditions: growth OD
[1] = S. cerevisiae deletion strains, locus YDL101C, strain DUN1, active compounds read low
[2] = S. cerevisiae deletion strains, locus YHR030C, strain SLT2, active compounds read low

Measured: normalized growth

C=CCc1c(CCC)nc(-c2ccccn2)[nH]c1=O
active: S. cerevisiae deletion strains, locus YLR113W, strain HOG1, active compounds read low 0.733 | S. cerevisiae deletion strains, locus YPL256C, strain CLN2, active compounds read low 0.823
inactive: S. cerevisiae deletion strains, locus YAR019C, strain CDC15, active compounds read low 0.931 | S. cerevisiae deletion strains, locus YBL105C, strain PKC1, active compounds read low 0.945 | S. cerevisiae deletion strains, locus YBR135W, strain CKS1, active compounds read low 0.95 | S. cerevisiae deletion strains, locus YBR136W, strain MEC1, active compounds read low 0.933 | S. cerevisiae deletion strains, locus YBR160W, strain CDC28, active compounds read low 0.947 | S. cerevisiae deletion strains, locus YDL017W, strain CDC7, active compounds read low 0.931 | S. cerevisiae deletion strains, locus YDL028C, strain MPS1, active compounds read low 0.931 | [1] 0.945 | S. cerevisiae deletion strains, locus YDL108W, strain KIN28, active compounds read low 0.937 | S. cerevisiae deletion strains, locus YDL132W, strain cdc53, active compounds read low 0.936 | S. cerevisiae deletion strains, locus YDL214C, strain PRR2, active compounds read low 0.893 | S. cerevisiae deletion strains, locus YDR052C, strain DBF4, active compounds read low 0.955 | S. cerevisiae deletion strains, locus YDR054C, strain cdc34, active compounds read low 0.916 | S. cerevisiae deletion strains, locus YDR226W, strain ADK1, active compounds read low 0.94 | S. cerevisiae deletion strains, locus YDR477W, strain SNF1, active compounds read low 0.891 | S. cerevisiae deletion strains, locus YER123W, strain YCK3, active compounds read low 0.772 | S. cerevisiae deletion strains, locus YER133W, strain GLC7, active compounds read low 0.912 | S. cerevisiae deletion strains, locus YFL009W, strain cdc4, active compounds read low 0.928 | S. cerevisiae deletion strains, locus YFL029C, strain CAK1, active compounds read low 0.92 | S. cerevisiae deletion strains, locus YFR003C, strain YPI1, active compounds read low 0.952 | S. cerevisiae deletion strains, locus YFR019W, strain FAB1, active compounds read low 0.939 | S. cerevisiae deletion strains, locus YFR028C, strain CDC14, active compounds read low 0.945 | S. cerevisiae deletion strains, locus YGR040W, strain KSS1, active compounds read low 0.893 | S. cerevisiae deletion strains, locus YGR052W, strain FMP48, active compounds read low 0.904 | S. cerevisiae deletion strains, locus YGR092W, strain DBF2, active compounds read low 0.752 | [2] 0.875 | S. cerevisiae deletion strains, locus YHR079C, strain IRE1, active compounds read low 0.701 | S. cerevisiae deletion strains, locus YHR082C, strain KSP1, active compounds read low 0.883 | S. cerevisiae deletion strains, locus YHR205W, strain SCH9, active compounds read low 0.983 | S. cerevisiae deletion strains, locus YIL147C, strain SLN1, active compounds read low 0.931 | S. cerevisiae deletion strains, locus YJL095W, strain BCK1, active compounds read low 0.784 | S. cerevisiae deletion strains, locus YJL128C, strain PBS2, active compounds read low 0.96 | S. cerevisiae deletion strains, locus YJL157C, strain FAR1, active compounds read low 0.867 | S. cerevisiae deletion strains, locus YJR016C, strain ILV3, active compounds read low 0.94 | S. cerevisiae deletion strains, locus YJR066W, strain TOR1 (second series), active compounds read low 0.767 | S. cerevisiae deletion strains, locus YJR066W, strain TOR1, active compounds read low 0.748 | S. cerevisiae deletion strains, locus YKL048C, strain ELM1, active compounds read low 0.966 | S. cerevisiae deletion strains, locus YKL067W, strain YNK1, active compounds read low 0.902 | S. cerevisiae deletion strains, locus YKL101W, strain HSL1, active compounds read low 0.896 | S. cerevisiae deletion strains, locus YKL193C, strain SDS22, active compounds read low 0.936 | S. cerevisiae deletion strains, locus YKL203C, strain TOR2, active compounds read low 0.926 | S. cerevisiae deletion strains, locus YLR133W, strain CKI1, active compounds read low 0.886 | S. cerevisiae deletion strains, locus YLR403W, strain SFP1, active compounds read low 0.892 | S. cerevisiae deletion strains, locus YML070W, strain DAK1, active compounds read low 0.884 | S. cerevisiae deletion strains, locus YMR001C, strain CDC5, active compounds read low 0.937 | S. cerevisiae deletion strains, locus YMR205C, strain PFK2 (second series), active compounds read low 0.901 | S. cerevisiae deletion strains, locus YMR277W, strain FCP1, active compounds read low 0.944 | S. cerevisiae deletion strains, locus YNL006W, strain LST8, active compounds read low 0.943 | S. cerevisiae deletion strains, locus YNL020C, strain ARK1, active compounds read low 0.877 | S. cerevisiae deletion strains, locus YNL161W, strain CBK1, active compounds read low 0.945 | S. cerevisiae deletion strains, locus YNL183C, strain NPR1, active compounds read low 0.825 | S. cerevisiae deletion strains, locus YNL207W, strain RIO2, active compounds read low 0.924 | S. cerevisiae deletion strains, locus YNL222W, strain SSU72, active compounds read low 0.945 | S. cerevisiae deletion strains, locus YNL307C, strain MCK1 (second series), active compounds read low 0.84 | S. cerevisiae deletion strains, locus YOL078W, strain AVO1, active compounds read low 0.933 | S. cerevisiae deletion strains, locus YOL136C, strain PFK27, active compounds read low 0.883 | S. cerevisiae deletion strains, locus YOR061W, strain CKA2, active compounds read low 0.877 | S. cerevisiae deletion strains, locus YOR119C, strain RIO1, active compounds read low 0.905 | S. cerevisiae deletion strains, locus YOR231W, strain MKK1, active compounds read low 0.73 | S. cerevisiae deletion strains, locus YOR329C, strain SCD5, active compounds read low 0.941 | S. cerevisiae deletion strains, locus YPL031C, strain PHO85, active compounds read low 0.891 | S. cerevisiae deletion strains, locus YPL153C, strain RAD53, active compounds read low 0.864 | S. cerevisiae deletion strains, locus YPL204W, strain HRR25, active compounds read low 0.856 | S. cerevisiae deletion strains, locus YPL209C, strain IPL1, active compounds read low 0.94 | S. cerevisiae deletion strains, locus YPR025C, strain CCL1, active compounds read low 0.945 | S. cerevisiae deletion strains, locus YPR106W, strain ISR1, active compounds read low 0.944 | S. cerevisiae deletion strains, locus YPR111W, strain DBF20, active compounds read low 0.954 | S. cerevisiae deletion strains, strain NNK1, active compounds read low 0.945 | S. cerevisiae deletion strains, strain TSCII, active compounds read low 0.929

Cc1cc(=O)[nH]c(-c2ccccn2)n1
inactive: S. cerevisiae deletion strains, locus YAL013W, strain DEP1, active compounds read low 1.01 and 0.994 | S. cerevisiae deletion strains, locus YBR229C, strain ROT2, active compounds read low 1.01 | S. cerevisiae deletion strains, locus YCL061C, strain MRC1, active compounds read low 1 and 0.995 | [1] 0.994 | S. cerevisiae deletion strains, locus YDL134C, strain PPH21, active compounds read low 1.02 | S. cerevisiae deletion strains, locus YDR150W, strain NUM1, active compounds read low 0.912 and 1.02 | S. cerevisiae deletion strains, locus YEL061C, strain CIN8, active compounds read low 0.993 and 1.01 | S. cerevisiae deletion strains, locus YGR078C, strain PAC10, active compounds read low 1 and 1.01 | S. cerevisiae deletion strains, locus YGR229C, strain SMI1, active compounds read low 1.02 | [2] 1.02 and 1.03 | S. cerevisiae deletion strains, locus YHR087W, strain rtc3, active compounds read low 1.01 | S. cerevisiae deletion strains, locus YJR043C, strain POL32, active compounds read low 1.01 | S. cerevisiae deletion strains, locus YJR075W, strain HOC1, active compounds read low 1.04 and 1.01 | S. cerevisiae deletion strains, locus YLR039C, strain RIC1, active compounds read low 0.993 and 1.05 | S. cerevisiae deletion strains, locus YLR058C, strain SHM2 (second series), active compounds read low 1.01 and 1.02 | S. cerevisiae deletion strains, locus YLR085C, strain ARP6, active compounds read low 0.91 and 1.03 | S. cerevisiae deletion strains, locus YLR262C, strain YPT6, active compounds read low 0.993 and 1.02 | S. cerevisiae deletion strains, locus YML094W, strain GIM5, active compounds read low 0.965 and 1.01 | S. cerevisiae deletion strains, locus YMR219W, strain ESC1, active compounds read low 1.01 | S. cerevisiae deletion strains, locus YMR263W, strain SAP30, active compounds read low 0.943 and 0.992 | S. cerevisiae deletion strains, locus YMR307W, strain GAS1, active compounds read low 1.07 | S. cerevisiae deletion strains, locus YNL153C, strain GIM3, active compounds read low 1 and 0.995 | S. cerevisiae deletion strains, locus YNL298W, strain CLA4 (second series), active compounds read low 0.986 and 1.02 | S. cerevisiae deletion strains, locus YNL322C, strain KRE1, active compounds read low 1.01 and 1 | S. cerevisiae deletion strains, locus YNR030W, strain Alg12, active compounds read low 1.02 | S. cerevisiae deletion strains, locus YOL006C, strain TOP1, active compounds read low 1.09 | S. cerevisiae deletion strains, locus YPL055C, strain LGE1, active compounds read low 0.936 and 1 | S. cerevisiae deletion strains, locus YPL241C, strain CIN2, active compounds read low 1.03 | S. cerevisiae deletion strains, locus YPR135W, strain CTF4, active compounds read low 0.997 and 1.01 | S. cerevisiae strains, strain wild type, active compounds read low 1.01
